The experiment relates to HEK293T (UBE3A T485A transfected, BAR Wnt reporter). Put plainly: Renilla luciferase signal (cell health) relative to plate median (fold (linear ratio)); higher = higher Renilla signal. Conditions: 24 h. The gist of the method:
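HEK293T cells were grown in DMEM with 10% FBS at 37°C and 5% CO2, at 4500 cells/well in white 384-well plates. They were transfected with a BAR firefly luciferase Wnt reporter, TK-Renilla and an expression plasmid using Fugene 6. Four hours later, robots dosed the chemicals at 0.01–100 uM for 24 h, followed by Dual-Glo luciferase readout. Wnt activity (firefly/Renilla ratio) and cell health (raw Renilla) were median-centred per plate, averaged over four biological replicates.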

Whole data set: some 1,100 compounds, median “Renilla luciferase signal (cell health) relative to plate median” near 0.97, cut for the highest 2% near 1.6. The sample holds the highest values, similar compounds and a random draw of the others, so the mix is not that of the screen.

Turning to `COC(=O)N(OC)c1ccccc1COc1ccn(-c2ccc(Cl)cc2)n1` [Pyraclostrobin], the Renilla luciferase signal by setting is: (concentration: 0.01 uM) 1.35; (concentration: 0.1 uM) 0.995; (concentration: 1 uM) 0.707; (concentration: 10 uM) 0.149; (concentration: 100 uM) 0.113.
For the compound `[Cl-].[Cl-].[Hg+2]` [Mercuric chloride], the Renilla luciferase signal runs as follows: (concentration: 0.1 uM) 0.533; (concentration: 1 uM) 0.402; (concentration: 10 uM) 0.153; (concentration: 100 uM) 0.0217.
The matching figures for `Cc1ccc(N=C=O)cc1N=C=O` [Toluene-2,4-diisocyanate]: 0.891, 0.94, 1.08 and 0.677.
For `CNC(=S)[S-].O.O.O.[Na+]` [Metam-sodium hydrate], the Renilla luciferase signal came to 1.32 (concentration: 0.01 uM); 1.02 (concentration: 0.1 uM); 1.07 (concentration: 1 uM); 1.06 (concentration: 10 uM); 1.67 (concentration: 100 uM).
With `COC(=O)NC(=S)Nc1ccccc1NC(=S)NC(=O)OC` [Thiophanate-methyl], the Renilla luciferase signal turned out to be 1.37 (concentration: 0.01 uM); 0.913 (concentration: 0.1 uM); 1 (concentration: 1 uM); 1.01 (concentration: 10 uM); 0.274 (concentration: 100 uM).
The matching figures for `O=S1OCC2C(CO1)C1(Cl)C(Cl)=C(Cl)C2(Cl)C1(Cl)Cl` (centres undefined) [Endosulfan]: 1.05, 1.05, 1.02, 1.13 and 1.06.
Consider `CSC(C)(C)C=NO` [Aldicarb oxime], for which the Renilla luciferase signal runs as follows: (concentration: 0.1 uM) 1.13; (concentration: 1 uM) 1.06; (concentration: 10 uM) 1.24; (concentration: 100 uM) 1.09.
On to `CC(C)(c1ccccc1)c1ccc(O)c(C(C)(C)c2ccccc2)c1` [2,4-Bis(1-methyl-1-phenylethyl)phenol], for which the Renilla luciferase signal runs as follows: (concentration: 0.1 uM) 0.856; (concentration: 1 uM) 0.888; (concentration: 10 uM) 1.05; (concentration: 100 uM) 1.14.
With `CCOP(=O)(SC(C)CC)N1CCSC1=O` (centres undefined) [Fosthiazate], the Renilla luciferase signal reads like this: (concentration: 0.01 uM) 1.08; (concentration: 0.1 uM) 1.07; (concentration: 1 uM) 1.19; (concentration: 10 uM) 1.21; (concentration: 100 uM) 1.7.
Turning to `CC(C)(C)C(=O)C(Oc1ccc(Cl)cc1)n1cncn1` (stereo not drawn) [Triadimefon], the Renilla luciferase signal runs as follows: (concentration: 0.01 uM) 1.42; (concentration: 0.1 uM) 0.867; (concentration: 1 uM) 0.961; (concentration: 10 uM) 1.05; (concentration: 100 uM) 0.777.
As to `Cc1ccc([N+](=O)[O-])cc1N` [2-Methyl-5-nitroaniline], the Renilla luciferase signal is, setting by setting: (concentration: 0.1 uM) 1.11; (concentration: 1 uM) 1.21; (concentration: 10 uM) 1.15; (concentration: 100 uM) 0.978.
Regarding `N#Cc1c(Cl)cccc1Cl` [Dichlobenil], the Renilla luciferase signal was determined as 0.873 (concentration: 0.01 uM); 0.853 (concentration: 0.1 uM); 1.03 (concentration: 1 uM); 0.992 (concentration: 10 uM); 1.96 (concentration: 100 uM).
With `N=C(Nc1ccccc1)Nc1ccccc1` [1,3-Diphenylguanidine], the Renilla luciferase signal (concentration: 0.1 uM) was 1.03, the Renilla luciferase signal (concentration: 1 uM) stood at 0.989, the Renilla luciferase signal (concentration: 10 uM) is 0.895 and the Renilla luciferase signal (concentration: 100 uM) worked out at 0.887.
On to `CC(C)(C)OOC(C)(C)C` [Di-tert-butyl peroxide], for which the Renilla luciferase signal by setting is: (concentration: 0.1 uM) 1.07; (concentration: 1 uM) 0.922; (concentration: 10 uM) 1.09; (concentration: 100 uM) 1.12.
As for `CCCSP(=O)(OCC)Oc1ccc(Br)cc1Cl` (centres undefined) [Profenofos], the Renilla luciferase signal by setting is: (concentration: 0.01 uM) 0.9; (concentration: 0.1 uM) 0.888; (concentration: 1 uM) 0.969; (concentration: 10 uM) 1; (concentration: 100 uM) 0.894.
On to `Nc1nc(N)nc(NC2CC2)n1` [Cyromazine], for which the Renilla luciferase signal (concentration: 0.01 uM) stood at 1.1; the Renilla luciferase signal (concentration: 0.1 uM) was 0.889; the Renilla luciferase signal (concentration: 1 uM) was found to be 0.95; the Renilla luciferase signal (concentration: 10 uM) was determined as 1.05; the Renilla luciferase signal (concentration: 100 uM) worked out at 1.86.
As to `O=S(=O)(O)C(F)(F)C(F)(F)C(F)(F)C(F)(F)C(F)(F)C(F)(F)C(F)(F)C(F)(F)F`, the Renilla luciferase signal turned out to be 0.967 (concentration: 0.01 uM); 0.956 (concentration: 0.1 uM); 0.993 (concentration: 1 uM); 0.948 (concentration: 10 uM); 0.944 (concentration: 100 uM).
Regarding `COP(=O)(NC(C)=O)SC` (stereo not drawn) [Acephate], the Renilla luciferase signal (concentration: 0.01 uM) is 0.777; the Renilla luciferase signal (concentration: 0.1 uM) came out at 0.825; the Renilla luciferase signal (concentration: 1 uM) is 0.95; the Renilla luciferase signal (concentration: 10 uM) was 1; the Renilla luciferase signal (concentration: 100 uM) was 1.52.
Consider `Clc1ccc(C(Cl)(Cl)Cl)cc1` [4-Chlorobenzotrichloride], for which the Renilla luciferase signal was 0.548 (concentration: 0.1 uM), 0.799 (concentration: 1 uM), 0.652 (concentration: 10 uM) and 0.663 (concentration: 100 uM).
On to `CCCCOC(=O)c1ccccc1C(=O)O` [Monobutyl phthalate], for which the Renilla luciferase signal was determined as 0.968 (concentration: 0.01 uM); 0.862 (concentration: 0.1 uM); 0.73 (concentration: 1 uM); 1.21 (concentration: 10 uM); 2.17 (concentration: 100 uM).
Consider `CNC(=O)/C=C(\C)OP(=O)(OC)OC` [Monocrotophos], for which the Renilla luciferase signal reads like this: (concentration: 0.01 uM) 0.824; (concentration: 0.1 uM) 0.815; (concentration: 1 uM) 0.785; (concentration: 10 uM) 0.826; (concentration: 100 uM) 1.45.
For `CCOc1nc(F)cc2nc(S(=O)(=O)Nc3c(Cl)cccc3Cl)nn12` [Diclosulam] the same measures were 0.684, 0.741, 1.03, 0.878 and 0.911.
As for `CCOC(=O)c1ccccc1C(=O)OCC` [Diethyl phthalate], the Renilla luciferase signal runs as follows: (concentration: 0.1 uM) 0.834; (concentration: 1 uM) 0.893; (concentration: 10 uM) 0.976; (concentration: 100 uM) 1.05.
As to `O=C(NC(=O)c1c(F)cccc1F)Nc1cc(Cl)c(OC(F)(F)C(F)F)c(Cl)c1` [Hexaflumuron], the Renilla luciferase signal runs as follows: (concentration: 0.1 uM) 0.601; (concentration: 1 uM) 0.604; (concentration: 10 uM) 0.441; (concentration: 100 uM) 0.493.
Regarding `CCCCCOC(=O)c1ccccc1C(=O)OCCCCC` [Dipentyl phthalate], the Renilla luciferase signal reads like this: (concentration: 0.1 uM) 0.95; (concentration: 1 uM) 0.861; (concentration: 10 uM) 0.91; (concentration: 100 uM) 1.18.

The record behind these values is the supplement of paper PMC9254222.
